# According to the supplement of paper PMC8728848:
# This excerpt belongs to a sample that is enriched for the strongest signals.
# B1: NKp30 (Homo sapiens), O14931 (protein)
# chain: MAWMLLLILIMVHPGSCALWVSQPPEIRTLEGSSAFLPCSFNASQGRLAIGSVTWFRDEVVPGKEVRNGTPERFGRLAPLASSRFLHDHQAELHIRDVRGHDASIYVCRVEVLGLGVGTGNGTRLVVRKEHPQLGAGTHADPEAPEAEGAPSVFLFPPKPKDTLMISRTPEVTCVVVDVSHEDPEVKFNWYVDGVEVHNAKTPREEQYNSTYRVVSVLTVLHQDWLNGKEYKCKVSNKALPAPIEKTISKAKGQPREPQVYTLPPSRDELTKNQVSLTCLVKGFYPSDIAVEWESNGQPENNYKTTPPVLDSDGSFFLYSKLTVDKSRWQQGNVFSCSVMHEALHNHYTQKSLSLSPGK
# What was measured:
# Experiment in all cases: glycan array binding signal (z-score within array); higher = stronger binding
# Settings in all cases: glycan notation: IUPAC condensed, linker removed
# Fuc(a1-2)Gal(b1-4)Glc = target: Fuc(a1-2)Gal(b1-4)Glc
# Method in brief: (§1)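 Glycan array binding is given as a within-array Z-score, which can be read as non-binding when negative. The arrays, 3228 of them, came from the Consortium for Functional Glycomics database and were retained only where the protein sequence was available. Z-scores were averaged across arrays of the same protein sequence at different concentrations or buffers and across linkers.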
# [1] = target: Fuc(a1-2)Gal(b1-4)[Fuc(a1-3)]GlcNAc
# Method in brief: as §1
# Fuc(a1-2)[Gal(a1-3)]Gal = target: Fuc(a1-2)[Gal(a1-3)]Gal
# Method in brief: as §1
# [2] = target: Fuc(a1-2)[GalNAc(a1-3)]Gal(b1-4)[Fuc(a1-3)]GlcNAc
# Method in brief: as §1
# [3] = target: Fuc(a1-2)[GalNAc(a1-4)]Gal(b1-4)GlcNAc
# Method in brief: as §1
# Fuc(a1-3)GlcNAc = target: Fuc(a1-3)GlcNAc
# Method in brief: as §1
# Gal(a1-2)Gal = target: Gal(a1-2)Gal
# Method in brief: as §1
# Gal(a1-3)Gal = target: Gal(a1-3)Gal
# Method in brief: as §1
# Gal(a1-3)Gal(b1-4)Glc = target: Gal(a1-3)Gal(b1-4)Glc
# Method in brief: as §1
# Gal(a1-6)Glc = target: Gal(a1-6)Glc
# Method in brief: as §1
# [4] = target: Gal(b1-3)GalNAc(b1-4)[Neu5Ac(a2-3)]Gal(b1-4)Glc
# Method in brief: as §1
# [5] = target: Gal(b1-3)[Neu5Ac(b2-6)]GalNAc
# Method in brief: as §1
# [6] = target: Gal(b1-4)GalNAc(a1-3)[Fuc(a1-2)]Gal(b1-4)GlcNAc
# Method in brief: as §1
# [7] = target: Gal(b1-4)GlcNAc(b1-3)Gal(b1-4)GlcNAc(b1-3)Gal(b1-4)GlcNAc
# Method in brief: as §1
# [8] = target: Gal(b1-4)GlcNAc(b1-3)[Gal(b1-4)GlcNAc(b1-6)]Gal(b1-4)GlcNAc
# Method in brief: as §1
# Gal3S(b1-3)GalNAc = target: Gal3S(b1-3)GalNAc
# Method in brief: as §1
# Gal3S(b1-4)Glc = target: Gal3S(b1-4)Glc
# Method in brief: as §1
# Gal3S(b1-4)GlcNAc6S = target: Gal3S(b1-4)GlcNAc6S
# Method in brief: as §1
# GalNAc(b1-3)GalNAc = target: GalNAc(b1-3)GalNAc
# Method in brief: as §1
# Glc(a1-4)Glc = target: Glc(a1-4)Glc
# Method in brief: as §1
# GlcNAc(b1-3)Man = target: GlcNAc(b1-3)Man
# Method in brief: as §1
# GlcNAc(b1-4)GlcNAc = target: GlcNAc(b1-4)GlcNAc
# Method in brief: as §1
# Kdn(a2-3)Gal(b1-4)GlcNAc = target: Kdn(a2-3)Gal(b1-4)GlcNAc
# Method in brief: as §1
# [9] = target: Man(a1-2)Man(a1-6)[Man(a1-3)]Man(a1-6)[Man(a1-2)Man(a1-2)Man(a1-3)]Man
# Method in brief: as §1
# [10] = target: Man(a1-2)Man(a1-6)[Man(a1-3)]Man(a1-6)[Man(a1-2)Man(a1-2)Man(a1-3)]Man(b1-4)GlcNAc(b1-4)GlcNAc
# Method in brief: as §1
# [11] = target: Neu5Ac(a2-3)Gal(b1-4)[Fuc(a1-3)]GlcNAc(b1-3)Gal(b1-4)[Fuc(a1-3)]GlcNAc(b1-3)Gal(b1-4)[Fuc(a1-3)]GlcNAc
# Method in brief: as §1
# [12] = target: Neu5Ac(a2-6)Gal(b1-4)GlcNAc(b1-3)Gal(b1-4)[Fuc(a1-3)]GlcNAc(b1-3)Gal(b1-4)[Fuc(a1-3)]GlcNAc
# Method in brief: as §1
# [13] = target: Neu5Ac(a2-8)Neu5Ac(a2-8)Neu5Ac(a2-3)[GalNAc(b1-4)]Gal(b1-4)Glc
# Method in brief: as §1
# [14] = target: Neu5Ac9Ac(a2-6)Gal(b1-4)GlcNAc
# Method in brief: as §1
binder,measurement,setting,value
B1,glycan array binding signal (z-score),Fuc(a1-2)Gal(b1-4)Glc,-0.091
same,glycan array binding signal (z-score),[1],0.195
same,glycan array binding signal (z-score),Fuc(a1-2)[Gal(a1-3)]Gal,0.375
same,glycan array binding signal (z-score),[2],0.416
same,glycan array binding signal (z-score),[3],-0.379
same,glycan array binding signal (z-score),Fuc(a1-3)GlcNAc,13.9
same,glycan array binding signal (z-score),Gal(a1-2)Gal,1.41
same,glycan array binding signal (z-score),Gal(a1-3)Gal,1.89
same,glycan array binding signal (z-score),Gal(a1-3)Gal(b1-4)Glc,2.48
same,glycan array binding signal (z-score),Gal(a1-6)Glc,6.49
same,glycan array binding signal (z-score),[4],-0.671
same,glycan array binding signal (z-score),[5],-0.317
same,glycan array binding signal (z-score),[6],0.071
same,glycan array binding signal (z-score),[7],-0.44
same,glycan array binding signal (z-score),[8],0.041
same,glycan array binding signal (z-score),Gal3S(b1-3)GalNAc,-0.265
same,glycan array binding signal (z-score),Gal3S(b1-4)Glc,-0.02
same,glycan array binding signal (z-score),Gal3S(b1-4)GlcNAc6S,-0.253
same,glycan array binding signal (z-score),GalNAc(b1-3)GalNAc,1.68
same,glycan array binding signal (z-score),Glc(a1-4)Glc,0.053
same,glycan array binding signal (z-score),GlcNAc(b1-3)Man,-0.416
same,glycan array binding signal (z-score),GlcNAc(b1-4)GlcNAc,0.115
same,glycan array binding signal (z-score),Kdn(a2-3)Gal(b1-4)GlcNAc,-0.251
same,glycan array binding signal (z-score),[9],-0.314
same,glycan array binding signal (z-score),[10],-0.41
same,glycan array binding signal (z-score),[11],-0.204
same,glycan array binding signal (z-score),[12],-0.38
same,glycan array binding signal (z-score),[13],-0.221
same,glycan array binding signal (z-score),[14],0.048
